From PubChem BioAssay
Sampled rows, rich in hits. Any-hit rate of the full collection: about 3.6%.
MmCpn inh – blocks the Methanococcus maripaludis chaperonin Mm-Cpn. purified Mm-Cpn ATPase, ADP Transcreener TR-FRET. Potency, µM (doses to about 76.9 µM), for the others: top-dose activity, negative = inhibition, hits mostly inhibitors. actives 0.031% (n = 330,000); further: on the % scale 0 is the no-effect control and ±100 the full control effect; nearly all actives have a fitted effect of over 80% in size
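25 nM Mm-CPN + cpd, 10 min 37°C; + 10 uM ATP, 30 min 37°C; buffer 30 mM Tris pH 7.4, 100 mM KCl, 5 mM MgCl2, 1 mM DTT; Transcreener ADP HTRF detection 30 min RT.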
Abeta rescue – restores growth of yeast expressing A-beta42 peptide | yeast expressing A-beta42, growth rescue, OD600, 48 h; response scale: 0% DMSO, 100% iron-clioquinol control | Potency, µM (series often up to 46.1 µM), actives largely listed as activators | actives 0.063% (n = 410,000) | AID 1347071; further: nearly all actives have a fitted effect of over 55% in size
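Growth rescue measured by 600 nm absorbance after 48 h yeast culture at 30 C with compound. Values normalized between DMSO and an equimolar ferric chloride plus clioquinol control.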
TDP43 rescue – TDP-43 toxicity inhibition in yeast. actives 1.8% (n = 410,000). Potency, µM (top dose mostly 46.1 µM), inactives show at the highest dose growth rescue (activation), actives largely listed as activators. TDP-43 expressing yeast growth rescue, BacTiter-Glo, 24 h; further: % of control where 0% means no effect; nearly all actives have a fitted effect of over 50% in size
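Growth rescue of TDP-43-toxic yeast measured as ATP luminescence (BacTiter-Glo). Cells grown to mid-log in raffinose, induced in galactose at OD600=0.02, exposed to compound 24 hr at 30 deg C.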
aSyn yeast inh – inhibitors of alpha-synuclein toxicity in yeast | Yeast expressing alpha-synuclein, growth rescue, BacTiter-Glo, 24 h | Potency, µM (doses to about 46.1 µM), for the others: top-dose growth rescue (activation), actives largely listed as activators | actives 0.14% (n = 370,000); further: % of control where 0% means no effect; nearly all actives have a fitted effect of over 65% in size
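Screening used galactose-induced yeast with toxic alpha-synuclein levels, exposed to compound for 24 hr at 30 deg C. Cell growth, read with BacTiter-Glo luminescence, gave the measured signal.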
FUS suppressor – rescues growth of FUS-expressing yeast; S. cerevisiae FUS-expressing, growth rescue, OD600, 24 h; Potency, µM (top dose mostly 76.6 µM), most hits filed as activators; actives 0.24% (n = 390,000); AID 1347120;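 further: plate controls were DMSO vehicle for no effect and reference control for full effect; nearly all actives have a fitted effect of over 55% in size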
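Compound concentration series was pinned onto galactose-induced FUS-expressing yeast seeded at OD 0.005. Plates sat 24hr at 30C; absorbance at 600 nm gave growth. DMSO served as background control.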
ClpP mod – qHTS Assay for Activators of ClpP; actives 1.9% (n = 340,000); purified B. subtilis ClpP, FRET peptide cleavage, 20 min; Potency, µM (series often up to 57.5 µM), for inactives: at the highest dose activity change, negative = active; active means well fitted falling curve with a large enough effect; inconclusive means small, poorly fitted or top-dose-only effect; inactive means no such curve, though single readings can be large or run the other way; further: the source files actives as falling curves though it sought activators and does not explain the sign; nearly all actives have a fitted effect of over 65% in size
Target sequence (P80244 whole entry, looked up): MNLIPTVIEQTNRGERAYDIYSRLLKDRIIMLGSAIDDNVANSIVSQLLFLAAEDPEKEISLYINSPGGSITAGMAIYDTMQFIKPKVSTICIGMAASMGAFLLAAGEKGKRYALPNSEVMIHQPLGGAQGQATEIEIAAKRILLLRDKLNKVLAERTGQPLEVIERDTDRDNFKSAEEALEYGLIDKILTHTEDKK
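Purified B. subtilis ClpP, 10 microg/mL final in Tris/HCl pH8 with KCl, BSA, glycerol and Tween-20, cleaved an Abz/nitrotyrosine-quenched decapeptide. Fluorescence (ex 320, em 430) was read at 0 and 20 min at room temperature. Delta was normalized to 5.8 microM ADEP and DMSO/no-enzyme controls.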
* marks the source's active call; other numbers are inactive results; i = inactive; u = inconclusive; x = no result given; [ ] = remark or other dose. Unless noted, the call rests on the fitted dose curve; in most records, active means well fitted curve in the direction sought with a large enough effect; inconclusive means small, poorly fitted or top-dose-only effect, or another doubt; inactive means no such curve, though single readings can be large; an effect the other way counts as inactive or inconclusive. Potency means the concentration at half of the fitted maximal effect.

SMILES | MmCpn inh | Abeta rescue | TDP43 rescue | aSyn yeast inh | FUS suppressor | ClpP mod
Cc1cc(C)n2nc(SCc3cccc(F)c3)nc2n1 | 2% | i | 18µM* | 0% | i | 0%
COc1cccc(-c2nnc(-c3ccco3)o2)c1 | 1% | i | 16µM* | -12% | i | -1%
Cc1ccc(C)c(NC(=O)C(=O)NCCc2csc(-c3cccc(F)c3)n2)c1 | x | i | 14% | x | i | -1%
O=C1CC(=C(c2ccccc2)c2ccccc2)C(=O)N1CCN1CCN(c2cccc(Cl)c2)CC1 | 1% | i | -8% | 10% | i | 25µM*
O=C(Nc1cccc(NC(=O)c2ccccc2)n1)c1ccccc1 | 0% | i | 11µM* | -11% | i | 0%
COc1ccc(NC(=O)Nc2ccccc2SC)c(OC)c1 | -1% | i | -11% | 0% | i | x
CCOC(=O)c1c(-c2ccccc2)oc2ccc(OCC)cc12 | -4% | i | 0% | 6% | i | x
OCCCc1nc2n(n1)C(c1cccs1)C=C(c1ccccc1)N2 (stereo not drawn) | -2% | x | x | x | x | x
COC(=O)[C@]12CCCCC=C1N(Cc1ccc(OC)cc1)C(=O)[C@@H]2CC(=O)N1CCCCC1 | x | x | x | x | i | x
Cc1[nH]n(-c2ccccc2)c(=O)c1C1(C(F)(F)F)C(=O)N(c2ccccc2)C2=C1C(=O)CC(C)(C)C2 (stereo not drawn) | 0% | i | -3% | 6% | 32µM* | -2%
COc1ccc(-c2cccc(NS(=O)(=O)c3cc(C(F)(F)F)ccc3Cl)c2)nn1 | x | i | 6% | x | i | 0%
C=C(c1nc2ccccc2s1)C1Cc2cccc3c2N(CCC3)C1 (stereo not drawn) | x | x | x | -78% | x | 0%
CCc1ccc(S(=O)(=O)c2nnn3c2nc(N2CCCC2)c2sccc23)cc1 | x | i | -9% | x | i | u
COc1cccc(N2CCN(Cc3cc(=O)oc4cc(C)ccc34)CC2)c1 | x | i | 18% | x | i | -1%
O=C(NCC(c1ccco1)N1CCc2ccccc2C1)c1cccc(F)c1 (stereo not drawn) | 1% | i | 14% | 3% | i | 1%
CC(=O)c1cccc(NC(=O)C2CCCN(C(=O)c3cnn(-c4ccccc4)c3-n3cccc3)C2)c1 (stereo not drawn) | x | i | 10% | x | i | 2%
CC1CCN(C(=O)C(C)OC(=O)CSc2ccc([N+](=O)[O-])cc2)CC1 (stereo not drawn) | 0% | i | 35µM* | -10% | i | -1%
COc1ccc2nc(C)cc(Sc3nc4ccccc4s3)c2c1 | -16% | i | 25µM* | 13% | i | 1%
CCc1ccc2[nH]c(=O)c(C3C(C#N)=C(N)Oc4c3ccc3cccnc43)cc2c1 (stereo not drawn) | 1% | i | 4% | 8% | 25µM* | u
COc1cc(NC(=O)CN2C(=O)CN(C)C(=O)c3ccccc32)cc(OC)c1OC | x | i | -2% | x | i | -3%
CC(C)Oc1ccc(/C=C/C(=O)NCC2COc3ccccc3O2)cc1 (stereo not drawn) | -1% | u | 18µM* | 2% | i | -8%
CC(C)CC(=O)N1CCN(c2ccc([N+](=O)[O-])cc2Cl)CC1 | 1% | i | 13µM* | u | i | 0%
C[C@H](CO)N1C[C@H](C)[C@@H](CN(C)Cc2ccc(-c3ccccc3)cc2)Oc2c(NS(=O)(=O)c3ccccc3)cccc2C1=O | -3% | i | 11% | 17% | 22µM* | -7%
Cc1ccc(Cl)cc1N1CCN(C(=O)c2cnn(C)c2C2CCN(C(=O)OC(C)(C)C)CC2)CC1 | x | i | 22µM* | x | u | 1%
Cc1cccc(OCC(=O)Nc2ccc3c(C)cc(=O)oc3c2)c1 | 0% | i | 20% | 7% | i | 13µM*
SMILES | MmCpn inh | Abeta rescue | TDP43 rescue | aSyn yeast inh | FUS suppressor | ClpP mod
O=C(c1cc(-c2cccs2)nc2ccccc12)N1CCN(c2ccccc2)CC1 | -11% | i | 2% | -2% | i | x
CC(C)COc1ccc(-c2nnc(-c3ccco3)o2)cc1 | 0% | i | 10µM* | -1% | i | 16µM*
O=[N+]([O-])c1ccc(S(=O)(=O)N2CCN(c3nc(-c4cccs4)nc4ccccc34)CC2)cc1 | x | x | x | 3% | x | -2%
CCN1CCc2c(sc(-n3cccc3)c2C(C)NC(=O)Nc2ccc(C(=O)OC)cc2)C1 (stereo not drawn) | x | i | -2% | x | i | -23%
CCOc1nc(-c2ccccc2)ccc1-c1noc(-c2ccco2)n1 | -2% | i | 8% | 4% | i | 35µM*
c1ccc(-c2ncnc3cc4n(c23)CCC4)cc1 | -6% | i | 8% | 2% | i | 28µM*
COc1ccc2cc3cc(C(=O)N4CCN(Cc5ccc6c(c5)OCO6)CC4)oc3nc2c1 | -4% | i | -21% | -1% | i | 32µM*
CCCCCC1CCC(c2ccc(C(N)=O)cc2)CC1 (stereo not drawn) | -1% | i | 1% | 6% | i | -3%
O=S1(=O)CC(O)C(N2CCCCC2)C1 (stereo not drawn) | -1% | i[9.22 µM] | 3% | -7% | i | 11µM*
CCCCCC(=O)NNC(=O)c1ccc(F)cc1 | 3% | i | 6% | 1% | x | 2.8µM*
Cc1ccccc1Cn1c2ccccc2c2cnn(CC(=O)NCCc3ccccc3)c(=O)c21 | x | i | -6% | x | i | -29%
CCOC(=O)N1CCN(C(=O)C[C@H]2C[C@@]3(C(=O)OC)C(=C[C@H](C(C)C)O[C@@H]3C3CC3)N(CCc3ccc(OC)c(OC)c3)C2=O)CC1 | x | x | x | x | i | x
CCOc1cccc2sc(N(Cc3cccnc3)C(=O)c3ccco3)nc12 | x | i | 3% | x | i | u
CC(=O)Nc1ccc(S(=O)(=O)Nc2nc3ccccc3nc2N2CCOCC2)cc1 | -7% | i | 12% | -4% | i | -2%
S=C(NCCCc1cnc[nH]1)NCCCN(CCc1ccc(Cl)cc1)c1ccc(Br)cn1 | x | x | x | -34% | x | -2%
Cc1ccnc2nc(C(=O)OCCOc3cccc(Br)c3)nn12 | -1% | u | 16µM* | -13% | i | -3%
CCC1CCc2c(sc(NC(=O)c3ccco3)c2C(N)=O)C1 (stereo not drawn) | -4% | i | 13µM* | -9% | i | -21%
O=C(NCCc1ccccc1)c1ccc2nc(N3CCOCC3)sc2c1 | -2% | i | u | 0% | i | -10%
CCNC(=O)c1cc2c(c(-c3cccc(-c4cccc(C(=O)N(C)C)c4)c3)n1)[C@@H](CCO)N(S(=O)C(C)(C)C)C2 (stereo partly drawn) | x | i | 23% | -8% | u | -4%
O=C1C=C(NC2CC2)C2(CCCCC2)O1 | -1% | i | 8% | -4% | i | 13µM*
Cc1cc(C)c(S(=O)(=O)NCCn2c(C)cc3ccccc32)c(C)c1 | 35µM* | 7.9µM* | 35µM* | u | u | 0%
O=C(O)c1ccc(-c2ccc(Cl)cc2Cl)o1 | 0% | i | u | 17% | i | -6%
